# Compound activity (PubChem BioAssay)
# Hits are enriched below; roughly 19% of the tested compounds scored in any of these assays.
# HT1080NT lethal: kills 2HG-producing HT-1080-NT fibrosarcoma cells; HT-1080-NT fibrosarcoma viability, CellTiter-Glo ATP luminescence, 48 h; Potency, µM (series often up to 46.1 µM), for inactives: at the highest dose activity, negative = less viability, most hits filed as cytotoxic; 1.6% of 360,000 active; AID 686970;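 also: NT is the 2HG producing partner of a matched IDH1 knockdown line; potency is read from the fitted curve at half-maximal effect; 0% = DMSO-treated cells and -100% = media-only wells without cells; nearly all actives have a fitted effect of over 55% in size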
#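 Read-out is CellTiter-Glo luminescence after 10 minutes at room temperature, following 48 hours' compound treatment of HT-1080-NT cells (750 cells/well, RPMI, 5% FBS, 37 degrees C).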
# IL1B secr inh: blocks inflammasome-driven IL-1 beta release. THP-1 LPS/ATP IL-1B secretion, AlphaLISA, 16 h; stronger effect = lower value. activity change, % at 57.5 µM. 4.7% of 360,000 active; in the data active = activity change below about -50%; inconclusive = mostly about -30% to -49%
#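 Secreted IL-1B measured by AlphaLISA bead assay after 16 h compound exposure of THP-1 cells; compounds (final up to 57.5 uM) added 1 h before LPS (250 ng/mL) and ATP (1.25 mM) stimulation; lower signal means less secretion.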
# TDP1 cell CPT: DT40-hTDP1 cell growth loss with CPT; chicken DT40 Tdp1-/-;hTDP1 cells + 20 nM CPT, ATP luminescence, 48 h; Potency, µM (doses to about 46.2 µM), for inactives: at the top dose activity change, negative = growth inhibition, actives largely listed as inhibitors; 12% of 420,000 active; AID 686979; also: potency is read from the fitted curve at half-maximal effect; nearly all actives have a fitted effect of over 55% in size
#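 Chicken DT40 Tdp1-/- cells stably complemented with human TDP1 were seeded at 400 cells/well in medium containing 20 nM camptothecin, exposed to pin-transferred compounds, and grown at 37 °C for at least 48 hr. Viability was read as ATP luminescence.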
# HT1080 IDH1KD tx: toxicity to HT-1080 IDH1 knockdown cells (counter line) | Potency, µM (titrated, usually from 46.1 µM), for inactives: at the highest dose activity, negative = toxicity, hits mostly cytotoxic | AID 686971 | HT-1080 IDH1 knockdown viability, ATP luminescence, 48 h | 2% of 360,000 active;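 also: potency is read from the fitted curve at half-maximal effect; 0% = DMSO wells and -100% = cell-free medium wells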
#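 Viability of IDH1-knockdown HT-1080 fibrosarcoma cells was assessed by CellTiter-Glo after 48 h at 37 °C with titrated compound; concentration-effect curves were classified by fit quality and response size.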
# TDP1 cell noCPT: qHTS for Inhibitors of human tyrosyl-DNA phosphodiesterase 1 (TDP1): qHTS in cells in absence of CPT; DT40 Tdp1-/- hTDP1 cells, no CPT, ATP luminescence, 48 h; Potency, µM (series often up to 46.2 µM), for the others: top-dose activity change, negative = growth inhibition, hits mostly inhibitors; 15% of 420,000 active; also: potency is read from the fitted curve at half-maximal effect; nearly all actives have a fitted effect of over 55% in size
#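 Luminescent ATP content (CellTiter-Glo) served as the growth readout. Knockout chicken DT40 cells expressing human TDP1 were exposed to compounds without camptothecin for a minimum 48 hr at 37 °C.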
# An asterisk follows results filed as active; i = inactive; ? = inconclusive; nt = no result given; [ ] = dose if it differs, or a comment. Unless noted, calls follow the shape of the dose curve; as a rule, active = well fitted curve in the direction sought with a large enough effect; inconclusive = small, poorly fitted or top-dose-only effect, or another doubt; inactive = no such curve, though single readings can be large; an effect the other way counts as inactive or inconclusive. Unless noted, % is scaled to controls: 0 for no effect and ±100 for the full control effect.
SMILES,HT1080NT lethal,IL1B secr inh,TDP1 cell CPT,HT1080 IDH1KD tx,TDP1 cell noCPT
COc1cc2cc(CN(CCCN3CCOCC3)Cc3nnnn3Cc3ccccc3)c(=O)[nH]c2cc1OC,-1%,-1,-2%,-13%,-5%
Cc1ccc(CNC(=O)c2cn(C3CCCCC3)c(=O)c3c2c2ccccc2n3C)o1,?,-86*,12µM*,?,16µM*
OCCC1CN(Cc2cccc3nonc23)CCN1C1CCCCC1 (configuration not stated),-12%,10,25%,22%,-8%
CCOC(=O)c1[nH]cnc1C(=O)Nc1ccccn1,-14%,-64*,-14%,23%,-6%
CN(Cc1nc2ccccc2c(=O)[nH]1)C(=O)c1cccc(S(=O)(=O)N2CCc3ccccc32)c1,-15%,13,?,-13%,?
CCOc1ccc(N2CC(O)(c3ccc(F)cc3)[N+]3=C2CCCC3)cc1 (configuration not stated),-17%,-8,-14%,-3%,23µM*
CCOC(=O)C1=CCN(S(=O)(=O)c2ccccc2Cl)C1c1ccc(C)cc1 (configuration not stated),0%,20,26µM*,-4%,18µM*
Cc1cccc(C)c1-n1nnnc1-c1nc2cc3ccccc3cc2[nH]c1=O,0.65µM*,8,0.52µM*,0.37µM*,0.73µM*
O=C(COC(=O)c1ccccc1O)NCC1COc2ccccc2O1 (configuration not stated),-3%,0,-8%,-3%,?
C[C@H](CO)N1C[C@H](C)[C@@H](CN(C)C(=O)c2ccccc2)OCc2cn(nn2)CCCC1=O,9%,35,4%,14%,-19%
Cc1ccc(C)c(N2CCN(CCCNC(=O)c3cnn(-c4cccc(Cl)c4)c3C3CCN(C(=O)OC(C)(C)C)CC3)CC2)c1,nt,nt,4.6µM*,nt,5.8µM*
O=C(CSCc1ccc(C(=O)O)cc1)Nc1ccc2ccccc2c1,-6%,11,-1%,-2%,21%
CCn1c(=N)n(CC(=O)c2cccc([N+](=O)[O-])c2)c2ccccc21,4%,-27,?,1%,21µM*
CCOC(=O)Cc1cc(=O)n2[nH]c(C)c(-c3ccc(OC)cc3)c2n1,2%,-9,?,-2%,?
COCCOC(=O)c1c(C)oc2ccc(OCC=C(C)C)cc12,1%,39,-5%,14%,-17%
C=C[C@@H]1c2cccc(C)c2N(S(=O)(=O)c2ccc(C)cc2)[C@H](c2ccc(OC(C)=O)cc2)C1(C#N)C#N,?,8,?,-27%,?
CCOc1ccc(S(=O)(=O)N(CC)CC)cc1N,2%,-1,1%,-7%,-25%
CCc1ccccc1N(C(=O)c1snc(C(N)=O)c1N)C(C(=O)NCC1CCCO1)c1ccc(N(C)C)cc1 (configuration not stated),-14%,-2,?,-12%,?
CCOc1ccc(-c2nnc(SCc3nnc(-c4ccccc4)o3)n2-c2ccccc2F)cc1,2%,-4,16µM*,-3%,23µM*
O=C(NNC(=S)NC(=O)c1ccccc1)c1ccc([N+](=O)[O-])cc1,-30%,47,13µM*,-27%,12µM*
CC1CC[C@@]23CCC4(C)[C@@]5(C)CCC6C(C)(C)C(=O)CC[C@@]6(C)C5C=C[C@@]4(OC2=O)C3C1C (some centres not stated),nt,nt,-1%,nt,-8%
COc1cc2nc(SCc3ccc(Cl)cc3Cl)n(Cc3cccs3)c(=N)c2cc1OC,-9%,?,?,-9%,?
CCOc1ccc(-c2cc3nc(C4CCN(C(=O)OC(C)(C)C)CC4)c(C(=O)Nc4ccc(C)c(F)c4)cn3n2)cc1,nt,nt,9.2µM*,nt,7.3µM*
COc1cc(O)c(NC(C)=O)c2nonc12,0%,9,-15%,-2%[9.24 µM],-16%
Cc1ccc(S(=O)(=O)NCCC(=O)N2CCCCCCC2)cc1C,2%,-2,12%,4%,1%
SMILES,HT1080NT lethal,IL1B secr inh,TDP1 cell CPT,HT1080 IDH1KD tx,TDP1 cell noCPT
O=C(COc1ncnc2ccccc12)Nc1cccc(S(=O)(=O)N2CCOCC2)c1,14%,35,6%,9%,2%
Cn1c(=O)[nH]c2ncccc21,6%,7,-4%,10%,-9%
CCCc1nc2ccccc2n1CC(O)COc1ccc(C(=O)OC)cc1 (configuration not stated),nt,nt,12µM*,nt,21µM*
CCN(CC)S(=O)(=O)c1ccc2oc(C(=O)N3CCCCCC3)c(C)c2c1,-20%,30,?,-13%,9.2µM*
O=S(=O)(c1cc(F)ccc1F)N1CCC2(CC1)OCCN2S(=O)(=O)c1cccs1,-14%,-5,-7%,-9%,?
CCOC(=O)C1(Cc2ccc(OC)cc2)CCN(C(=O)c2cccc3nccnc23)CC1,-3%,26,-15%,-2%,-20%
Cc1ccc(N(CC(=O)N2CCN(c3ccccc3F)CC2)S(=O)(=O)c2c(C)noc2C)cc1,6%,-6,21µM*,6%,?
CCNC(=S)N=Nc1c(O)[nH]c2ccc([N+](=O)[O-])cc12,-27%,0,3.3µM*,5.8µM*,4.1µM*
COC(=O)CCC(=O)N(C)CC1CCCN(CCc2cccc(C(F)(F)F)c2)C1 (configuration not stated),4%,6,-3%,12%,2%
O=C(Cc1ccc(F)cc1)Nc1nnc(SCC(=O)NC2CCCC2)s1,2%,-8,21%,18%,-3%
CCOc1cc(/C=N/n2cnnc2)ccc1OCC(=O)Nc1ccccc1OC,17%,-4,-8%,12%,8.2µM*
Cc1ncc(CN2CCCC(C(=O)Nc3ccc(-c4ccco4)cc3)C2)n1C (configuration not stated),-19%,i,?,-16%,21µM*
Cc1ccc(CCNS(=O)(=O)c2ccc3c(c2)N(C)CCO3)cc1,1%,42,?,-13%,-22%
CCc1cc2c(=O)c(-c3nc4ccccc4n3C)coc2c(CN2CCCC(C)C2)c1O (configuration not stated),-2%,-1,?,-5%,9.2µM*
